The results in this text go back to PubChem BioAssay.

The structures appear in SMILES notation. Calls of active or inactive are those of the source.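 Rule for the calls, unless noted: active = inhibition at or above 50% relative to wild type and mutant plate controls; inactive = inhibition below 50%.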

Assay [1] in a line: inhibitors of TNFa-induced NFkB p65 translocation, primary screen, imaging, HUVEC, MLSMR starter and 10KST1 sets (AID 438;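 active = inhibition above 20% together with a positive visual image hit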;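 note: compound added about 3h40 before a 20 min TNFalpha stimulation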;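 for inhibition: signal is the nuclear over cytoplasmic p65 intensity ratio per well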). Conditions: HUVEC TNFa-induced p65 nuclear translocation; cell count: measured here: nuclei count (cytotoxicity indicator), at 2.08 µM unless noted; inhibition: at 2 µM, stronger effect = higher value unless noted.
Assay [2] can be described thus: reduction of polyQ htt aggregates in cells – imaging, exon1htt(103Q)mCFP cells, high-content imaging, primary screen (AID 483;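 active = visual image review flags a hit and inhibition of aggregation exceeds 20%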;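 note: compound exposure lasted 3 days before fixation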;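 for nuclei count: percent of the per-plate median nuclei count of sample wells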). Conditions: exon1htt(103Q)mCFP cell line, aggregate imaging, at 2 µM; inhibition of aggregation: stronger effect = higher value; nuclei count: measured here: cell count, toxicity.
Assay [3] can be described thus: endothelial E-selectin expression blockers – imaging, HUVEC, immunofluorescence, MLSMR starter and 10KST1 sets, primary screen (AID 487;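 active = visually confirmed hit in the image check and inhibition above 20%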;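 for inhibition: signal is fraction of cell area covered by stained E-selectin grains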;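 for nuclei count: 100% = median nuclei count of all wells on the same plate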). Conditions: HUVEC TNFalpha-induced E-selectin immunofluorescence imaging, at 2 µM; inhibition: stronger effect = higher value; nuclei count: measured here: cell number, toxicity.
Assay [4] has as its target Voltage-gated potassium channel subunit beta-2 (Rattus norvegicus) (UniProt P62483). Nature of the assay: inhibitors of rat Kvbeta2 reductase activity – biochemical, NADPH fluorescence, primary screen (AID 622;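 active = fluorescence slope higher than the sample average by over 3 SD, cut at about -0.22 in these data, passing the limit was not always enough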;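 note: slope of raw intensity against log time taken from 70 to 1610 s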). Conditions: recombinant KvBeta, 4-cyanobenzaldehyde reduction, at 10 µM, stronger effect = higher value.
For assay [5] the target is unchanged. Nature of the assay: enhancers of rat Kvbeta2 NADPH turnover – biochemical, NADPH fluorescence, primary screen (AID 623;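 active = NADPH fluorescence slope more negative than the mean of all samples by about 3 SD, 99.7% confidence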;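 note: fluorescence intensity change per second fitted from 20 to 320 s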). Conditions: Recombinant KvBeta, NADPH fluorescence decrease slope, 10 min; at 10 µM; stronger effect = lower value.
The target in assay [6] is Alpha-2C adrenergic receptor (Homo sapiens) (UniProt P18825). Nature of the assay: compounds altering alpha2C-coupled GIRK flux – cell-based, HEK293 alpha2C/GIRK1/2, thallium flux, primary screen (AID 624;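 active = fluorescence slope after compound addition differing from the mean of all screened samples at 99.7% confidence, in either direction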;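 note: slope of fluorescence ratio to pre-addition baseline per second over 15 to 24 s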). Conditions: thallium flux BTC fluorescence, at 10 µM, actives lie on both sides.
Sequence of Alpha-2C adrenergic receptor (Homo sapiens) (P18825 whole entry, looked up): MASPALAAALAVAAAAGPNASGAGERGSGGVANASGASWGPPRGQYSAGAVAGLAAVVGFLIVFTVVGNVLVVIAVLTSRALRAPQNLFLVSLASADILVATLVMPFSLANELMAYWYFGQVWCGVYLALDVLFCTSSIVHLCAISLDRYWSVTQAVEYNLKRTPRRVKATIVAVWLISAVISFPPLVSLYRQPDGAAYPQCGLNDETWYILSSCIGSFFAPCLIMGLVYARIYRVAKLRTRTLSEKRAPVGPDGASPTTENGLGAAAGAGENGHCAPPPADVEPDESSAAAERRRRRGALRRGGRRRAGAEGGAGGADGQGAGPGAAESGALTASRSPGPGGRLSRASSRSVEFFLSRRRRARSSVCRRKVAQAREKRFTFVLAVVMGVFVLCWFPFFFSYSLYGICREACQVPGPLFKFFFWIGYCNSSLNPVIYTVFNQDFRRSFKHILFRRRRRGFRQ
A short description of assay [7]: blockers of RIG-like receptor reporter activation – cell-based, Sendai virus stimulus, luciferase, 10K MLSCN set, TLR/RLR signaling modifier project, primary screen (AID 602276;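 active = inhibition at or above 50% at 10 µM; inactive = inhibition below 50%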;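 note: firefly luciferase from ISG56 promoter only with Renilla not read in this screen; 0% = Sendai virus plus DMSO and 100% = medium plus DMSO without virus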). Conditions: HEK293 RL24 IRF3 luciferase reporter, at 10 µM, stronger effect = higher value.
Assay [8] is described as follows: TLR3 IRF3 reporter activation blockers – cell-based, poly I:C stimulus, luciferase, 10K MLSCN set, primary screen (AID 602277;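 active = inhibition of the reporter signal at or above 50%; inactive = inhibition below 50%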). Conditions: HEK293-TLR3 RL24 IRF3 luciferase reporter, at 10 µM, stronger effect = higher value.
Assay [9] has as its target Muscarinic acetylcholine receptor M4 (Homo sapiens) (UniProt P08173). Nature of the assay: M4-linked GIRK flux change, two-sided – cell-based, HEK293 M4/GIRK, thallium flux, BTC-AM, M4 allosteric agonist project, primary screen (AID 625;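 active = fluorescence slope after compound addition differing from the mean of all tested samples at 99.7% confidence, mostly higher but some lower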;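 note: thallium influx through GIRK channels coupled to M4 in HEK293 cells with BTC-AM dye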). Conditions: at 10 µM, actives lie on both sides.
A short description of assay [10]: inhibitors of larval lipid processing in zebrafish, primary screen, whole organism, PED6 fluorescence, gall bladder and intestine (AID 686;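 active = a full or partial loss of lipid-probe fluorescence in the fish gall bladder, intestine or both, judged by eye; inactive = no fluorescence loss, or compound toxic to the fish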;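 note: larvae 5 to 7 days old with five fish per well; signal comes from phospholipase A2 cleavage of quenched PED6 carried via bile; overnight exposure to compound and PED6 before scoring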). Conditions: Zebrafish larvae PED6 lipid processing, fluorescence scoring.
Assay [11] is described as follows: loss of swimming-algae plug formation – whole organism, Chlamydomonas reinhardtii, WT vs cilia-less mutant, absorbance, 96-well, primary screen (AID 463189).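 Note: 0% = wild type cc124 cells in DMSO and 100% = ciliumless bld1 mutant cells.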 Conditions: Chlamydomonas reinhardtii gravitaxis, OD600 absorbance, 2 days; at 10 µM; stronger effect = higher value.

Sequence of Voltage-gated potassium channel subunit beta-2 (Rattus norvegicus) (P62483 whole entry, looked up): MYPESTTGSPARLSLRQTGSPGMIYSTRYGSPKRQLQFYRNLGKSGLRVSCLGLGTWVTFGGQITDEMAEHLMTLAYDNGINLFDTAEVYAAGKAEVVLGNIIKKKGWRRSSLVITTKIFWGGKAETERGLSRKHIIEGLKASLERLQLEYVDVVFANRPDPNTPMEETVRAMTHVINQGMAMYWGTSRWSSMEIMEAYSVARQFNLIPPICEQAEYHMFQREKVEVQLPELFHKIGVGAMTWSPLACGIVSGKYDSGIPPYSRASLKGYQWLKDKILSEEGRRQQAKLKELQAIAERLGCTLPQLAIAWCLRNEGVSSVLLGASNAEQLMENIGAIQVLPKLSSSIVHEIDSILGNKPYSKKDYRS
Sequence of Muscarinic acetylcholine receptor M4 (Homo sapiens) (P08173 whole entry, looked up): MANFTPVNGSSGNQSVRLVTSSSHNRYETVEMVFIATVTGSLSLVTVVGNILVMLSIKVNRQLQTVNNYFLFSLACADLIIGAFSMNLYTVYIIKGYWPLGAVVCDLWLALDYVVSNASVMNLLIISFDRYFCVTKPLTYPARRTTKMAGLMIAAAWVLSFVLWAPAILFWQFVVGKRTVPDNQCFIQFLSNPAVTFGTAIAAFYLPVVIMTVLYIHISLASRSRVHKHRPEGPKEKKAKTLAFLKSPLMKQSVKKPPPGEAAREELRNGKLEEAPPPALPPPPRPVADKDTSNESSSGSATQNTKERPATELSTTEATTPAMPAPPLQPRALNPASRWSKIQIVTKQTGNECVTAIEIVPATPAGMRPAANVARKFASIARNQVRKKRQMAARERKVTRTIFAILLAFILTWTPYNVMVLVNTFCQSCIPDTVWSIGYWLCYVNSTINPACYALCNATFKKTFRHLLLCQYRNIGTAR

Compound `Cc1nc2ccccc2c(=O)n1-c1ccc(F)cc1` returned a cell count in [1] of 321. The inhibition was -5% (inactive) in assay [1], -36.4% (inactive) in assay [3], 7.2% (inactive) in assay [7] and 36.9% (inactive) in [8]. The inhibition of aggregation in assay [2] is 7.1% (inactive). Moreover, the nuclei count in [2] and in assay [3] was 111% throughout. Further, the fluorescence slope in [4] is -0.456 (inactive). In addition, the NADPH fluorescence slope in assay [5] is 4.9e-06 (inactive). For the same compound, the slope in [6] was 0.00327 (inactive).

In the case of `N#Cc1ccccc1Cn1cc(C(=O)c2ccco2)c2ccccc21`, the cell count in assay [1] was determined as 353. For the same compound, the inhibition in [1] was 6% (inactive); in assay [3], -3.7% (inactive); in assay [7], 16.6% (inactive); in [8], 15.1% (inactive). The inhibition of aggregation in assay [2] is 23.1% (inactive). The nuclei count came out at 76.5% in [2] and 80.5% in [3]. For the same compound, the fluorescence slope is -0.254 (inactive) in assay [4] and 0.00586 (inactive) in [9]. Further, the NADPH fluorescence slope in assay [5] was -2.3e-05 (inactive).

Compound `O=C(C1CCCN(c2nnc(-n3cccc3)s2)C1)N1CCC2(CC1)OCCO2` (centres undefined) showed a cell count in assay [1] of 597. Moreover, the inhibition in [1] is -2.2% (inactive); in assay [3] it was 8.1% (inactive); in assay [7], -2.39% (inactive); in [8], -5.8% (inactive). Further, the inhibition of aggregation in assay [2] is 1.5% (inactive). The nuclei count in [2] is 115%; in assay [3], 92.8%. Further, the fluorescence slope in assay [4] was -0.388 (inactive). For the same compound, the NADPH fluorescence slope in assay [5] is -4.5e-05 (inactive). Further, the slope in assay [6] was 0.00502 (inactive). In assay [10], the compound was called inactive.

In assay [1], `O=C1OCCC1NC1=NCCC1` (centres undefined) had a cell count of 571. Moreover, the inhibition is -9.6% (inactive) in assay [1], -16.4% (inactive) in assay [3], -0.849% (inactive) in assay [7] and 13.5% (inactive) in assay [8]. The inhibition of aggregation in assay [2] was -1.8% (inactive). Moreover, the nuclei count in [2] came to 106%; in assay [3] it was 101%. In assay [4], the fluorescence slope was -0.45 (inactive). Also, the NADPH fluorescence slope in assay [5] is -5e-05 (inactive). Besides, the slope in assay [6] was 0.00554 (inactive).

`CCCCn1c(O)c(C(C)=Nc2cccc(C(=O)O)c2)c(=O)[nH]c1=O`: the cell count in [1] is 278. Besides, the inhibition in assay [1] was 6.8% (inactive); in [3], -151% (inactive); in [7] it was 4.58% (inactive); in [8] it was 3.8% (inactive). For the same compound, the inhibition of aggregation in assay [2] is 4.7% (inactive). Further, the values for the nuclei count in assay [2] and in assay [3] were 75.2% and 199%, respectively. In addition, the results for the fluorescence slope in assay [4] and in assay [9] were -0.604 (inactive) and 0.00369 (inactive), respectively. Besides, the NADPH fluorescence slope in [5] is 2.7e-05 (inactive).

Compound `CCOC(=O)C(O)(c1ccc(N(CC)C(=O)OC)cc1)C(F)(F)F` (centres undefined) returned a cell count in assay [1] of 614. Besides, the inhibition in assay [1] is -6.1% (inactive); in assay [3], -140% (inactive); in [7] it was 13.7% (inactive); in assay [8], 13.7% (inactive). Further, the inhibition of aggregation in assay [2] was -9.5% (inactive). Also, the nuclei count came out at 91.2% in assay [2] and 111% in assay [3]. For the same compound, the fluorescence slope is -0.425 (inactive) in assay [4] and 0.00401 (inactive) in [9]. Moreover, in [5], the NADPH fluorescence slope is -0.000455 (inactive).

For `O=C(O)Cn1cc(C(=O)c2ccccc2)c2ccccc21`, the cell count in [1] stood at 389. In addition, the inhibition was -3.3% (inactive) in [1], -22.1% (inactive) in assay [3], 9.27% (inactive) in [7] and 23% (inactive) in [8]. For the same compound, in assay [2], the inhibition of aggregation is 16.7% (inactive). The nuclei count in assay [2] stood at 89.2%; in assay [3], 104%. Besides, the fluorescence slope in assay [4] is -0.352 (inactive). Besides, the NADPH fluorescence slope in assay [5] was 1.2e-06 (inactive). Further, in assay [6], the slope was 0.00605 (inactive). Also, the call in assay [10] was inactive.

As for `CC(C)=CCSc1nnc([C@@H](N)Cc2c[nH]c3ccccc23)o1`, the cell count in [1] amounted to 593. Besides, the inhibition in assay [1] was 0.9% (inactive); in [3], 2.3% (inactive); in [7], 5.87% (inactive); in assay [8] it was 2.18% (inactive). The inhibition of aggregation in assay [2] was 14.2% (inactive). The nuclei count in assay [2] was 101%; in assay [3] it was 92.2%. The results for the fluorescence slope in assay [4] and in assay [9] were -0.561 (inactive) and 0.00453 (inactive), respectively. In assay [5], the NADPH fluorescence slope is 2.9e-05 (inactive).

With `O=C(c1ccc(CS(=O)(=O)c2ccccc2)o1)N1CCC2(CC1)OCCO2`, in assay [1], the cell count was found to be 379. Also, the inhibition in assay [1] was 8% (inactive); in [3], -80.2% (inactive); in [7] it was -15.4% (inactive); in assay [8] it was -9.63% (inactive). In addition, the inhibition of aggregation in assay [2] was -2% (inactive). In addition, the nuclei count was found to be 97% in assay [2] and 107% in assay [3]. In addition, the fluorescence slope in assay [4] is -0.523 (inactive); in assay [9] it was 0.00484 (inactive). Further, the NADPH fluorescence slope in assay [5] was -0.000178 (inactive).

In the case of `CCCN1CCC[C@@H](c2cccc(O)c2)C1`, the inhibition in assay [11] was 0.338% (inactive).

For `CCCN(CCC)[C@@H]1CCc2c(F)ccc(O)c2C1`, the inhibition in assay [11] was -5.24% (inactive).

As to `CCCN(CCC)CCc1ccc(O)c(O)c1`, the inhibition in assay [11] was 0.931% (inactive).

Consider `O=C(O)CC[N+](=O)[O-]`, for which, in assay [11], the inhibition was 2.51% (inactive).

As for `CCN(CCCl)Cc1ccccc1Br`, the inhibition in assay [11] is 6.59% (inactive).

Consider `COc1ccc2c(c1)C13CCCCC1C(C2)N(C)CC3` (centres undefined), for which the inhibition in [11] is 6.06% (inactive).

As for `C=C(C)[C@H]1CN[C@H](C(=O)O)[C@H]1CC(=O)O`, the inhibition in [11] is -2.25% (inactive).

Consider `CCOC(=O)c1ncn2c1[C@@H]1CCCN1C(=O)c1cc(OC)ccc1-2`, for which, in assay [11], the inhibition was 6.1% (inactive).

For the compound `Nc1ccncc1`, in [11], the inhibition is 14.4% (inactive).

As for `C=CCN1CCC23c4c5ccc(O)c4O[C@H]2C(=O)CC[C@@]3(O)C1C5` (some centres undefined), in assay [11], the inhibition is 4.89% (inactive).

Turning to `Clc1cc(I)cc(Cl)c1NC1=NCCN1`, in assay [11], the inhibition was 9.51% (inactive).

For `CCc1c(C(=O)OC)ncc2[nH]c3cc(OC)c(OC)cc3c12`, in [11], the inhibition was 1.73% (inactive).

As for `c1ccc(C2CC2)c(OCC2=NCCN2)c1`, the inhibition in assay [11] was 3.8% (inactive).

On to `CC1=NN=C(c2ccc(N)cc2)c2cc3c(cc2C1)OCO3`, for which the inhibition in assay [11] is -2.8% (inactive).

With `C[N+](C)(C)CC#CCN1CCCC1=O`, the inhibition in [11] was -6.29% (inactive).

In the case of `Clc1ccc(N2CC3CCC(C2)N3)nn1`, the inhibition in assay [11] was 1.03% (inactive).

For the compound `CCCN(CCC)C(=O)Cc1c(-c2ccc(Cl)cc2)nc2c(Cl)cc(Cl)cn12`, the inhibition in [11] is -9.74% (inactive).

`CC(=O)c1c(O)c(C)c(O)c(Cc2c(O)c3c(c(C(=O)/C=C/c4ccccc4)c2O)OC(C)(C)C=C3)c1O`: the inhibition in assay [11] was -7.31% (inactive).
